Compounds with a hit are over-represented: about 2.9% of the library has one in this group of screens.
MEKK3 PB1 HTS: modulators (inhibitors or enhancers) of MEK5 binding to human MEKK3 PB1 domain | Q99759 | bead-based flow cytometry, Alexa488-MEK5 binding to MEKK3; actives lie on both sides; 0 = blocked by unlabeled MEK5, 100 = vehicle | binding response (% of control), % at 10 µM | hit rate 1.4% among 290,000;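 active = binding response more than 3 SD above or below the average of its plate-row segment, actives on both sides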;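 also: Alexa488 bead fluorescence after subtracting the streptavidin-only scavenger bead signal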
Beta2AR agonist: agonists of human beta-2 adrenergic receptor inducing internalization; P07550; Am2.2-beta2AR cells, FAP receptor internalization, flow cytometry; response, % (test concentration not listed); hit rate 0.43% among 340,000;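 active = response above a set limit, near 3 SD of response in nonfluorescent compounds, cut at about 42% in these data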
MEKK2 WT-MEK5: raises or lowers MEK5 binding to wildtype human MEKK2 PB1 domain. bead flow cytometry, Alexa488-MEK5 binding to MEKK2 WT; actives lie on both sides. binding response (% of control), % at 10 µM. hit rate 1.1% among 290,000. AID 1531; in the data active = binding response below about 67% or above about 130%
MEKK2 mut-MEK5: signal of MEK5 binding to mutant human MEKK2 PB1 domain | percent response, % at 10 µM | bead flow cytometry, Alexa488-MEK5 binding to MEKK2 mutant | hit rate 0.35% among 290,000; in the data active = percent response above about 24%, passing the limit was not always enough
GRK2 aptamer HTS: human GRK2 inhibition via aptamer displacement | P25098 | bead flow cytometry, FAM-aptamer displacement from GRK2 | inhibition of aptamer binding, % at 10 µM | hit rate 0.59% among 330,000;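 active = inhibition of aptamer binding above 40%, roughly 3 SD of noise, on plates passing a quality check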;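 also: median bead fluorescence of bound FAM aptamer so fluorescent compounds give negative values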
Target sequence (P25098 whole entry, looked up): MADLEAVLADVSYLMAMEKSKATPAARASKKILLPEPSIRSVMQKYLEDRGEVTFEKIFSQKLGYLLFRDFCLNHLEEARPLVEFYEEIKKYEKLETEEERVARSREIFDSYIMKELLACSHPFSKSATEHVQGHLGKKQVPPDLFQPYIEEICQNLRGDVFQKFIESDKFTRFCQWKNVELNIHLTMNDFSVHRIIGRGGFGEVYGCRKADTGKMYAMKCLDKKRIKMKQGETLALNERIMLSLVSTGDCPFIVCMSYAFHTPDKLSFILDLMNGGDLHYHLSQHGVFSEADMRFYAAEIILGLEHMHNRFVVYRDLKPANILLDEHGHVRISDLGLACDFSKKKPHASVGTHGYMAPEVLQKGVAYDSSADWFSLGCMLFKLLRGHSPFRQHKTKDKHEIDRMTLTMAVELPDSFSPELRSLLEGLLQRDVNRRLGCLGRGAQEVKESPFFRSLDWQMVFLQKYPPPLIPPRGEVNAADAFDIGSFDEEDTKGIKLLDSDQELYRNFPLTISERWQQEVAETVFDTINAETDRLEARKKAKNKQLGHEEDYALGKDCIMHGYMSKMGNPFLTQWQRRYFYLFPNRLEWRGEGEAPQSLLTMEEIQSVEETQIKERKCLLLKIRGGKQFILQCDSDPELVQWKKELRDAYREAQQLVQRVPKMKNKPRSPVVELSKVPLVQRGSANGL
GRK2 CP1: human GRK2 inhibition confirmation, cherry pick 1 | AID 504451 | bead-bound GRK2, FAM-aptamer displacement, flow cytometry | aptamer displacement, % at 10 µM | hit rate 4% among 2,000 | shares compounds with GRK2 aptamer HTS;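 active = aptamer displacement above 40%, near three times the noise of non-fluorescent compounds, on plates passing quality checks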;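 also: negative values mostly reflect intrinsic compound fluorescence rather than true enhancement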
Aptamer quench 1: fluorescent aptamer quenching in GRK2 counter-screen dose response | shares compounds with GRK2 aptamer HTS | Fluorescent RNA aptamer beads, flow cytometry; stronger effect = higher value | fluorescence change (kMESF span), kMESF (test concentration not listed) | 110 tested, under 10 active | AID 504521;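 active = compounds whose bead fluorescence drops by more than 37 kMESF across the dose range, marking them as dye quenchers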
Aptamer quench SP: quenches fluorescent RNA aptamer, GRK2 hit artifact; shares compounds with GRK2 aptamer HTS; Carboxyfluorescein RNA aptamer on beads, flow cytometry quenching; stronger effect = lower value; fluorescence response (% of DMSO), % at 10 µM; 2,000 tested, under 10 active; AID 504580;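 active = compounds that quench the bead-bound fluorescent RNA probe, cutting fluorescence to under half of the solvent control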;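 also: counterscreen run without GRK2 so only probe quenching by compound is measured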
GRK2 confirm 2: confirmation of human GRK2 inhibitors binding RNA aptamer site; shares compounds with GRK2 aptamer HTS; bead-bound GRK2, FAM-aptamer displacement, flow cytometry; inhibition of aptamer binding, % at 10 µM; 360 tested, under 10 active; AID 504782;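 active = inhibition of aptamer binding above 40%, about triple the noise seen with nonglowing compounds, on plates passing quality control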;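 also: negative values mostly come from compounds that fluoresce themselves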
Aptamer quench 2: counter-screen for GRK2 aptamer inhibitors: fluorescent aptamer quenchers; Streptavidin beads, FAM-RNA aptamer fluorescence quenching, flow cytometry; AID 504819; 25 tested, under 10 active; shares compounds with GRK2 aptamer HTS; change in fluorescence (kMESF span), kMESF (concentration not given with the values);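 active = compounds quenching the bead-bound labeled aptamer, with fluorescence dropping by more than 37 kMESF over the dose range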
FAM quench SP: quenches fluorescent RNA aptamer, GRK2 hit artifact | shares compounds with GRK2 aptamer HTS | fluorescence response vs DMSO, % at 10 µM | 360 tested, under 10 active | carboxyfluorescein RNA aptamer beads, flow cytometry quenching; stronger effect = lower value;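 active = response vs DMSO under 50%, meaning signal dropped by over half, treated as fluorescence quencher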;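 also: labelled aptamer on streptavidin beads without GRK2 as a quench counter-screen; 100% = bead fluorescence of DMSO wells and lower means quenching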
FAM quench DR: counter-screen for GRK2 aptamer binding inhibitors: aptamer fluorescence quenching; 35 tested, under 10 active; shares compounds with GRK2 aptamer HTS; Bead-bound FAM RNA aptamer fluorescence quenching, flow cytometry; stronger effect = lower value; AID 588496; fluorescence ratio to DMSO, % at 11.1 µM;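 active = compounds that dim the fluorescent label, raw bead signal shifting by over 33 units between lowest and highest dose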
Active calls of the source: *; . = not tested or not shown.

SMILES	MEKK3 PB1 HTS	Beta2AR agonist	MEKK2 WT-MEK5	MEKK2 mut-MEK5	GRK2 aptamer HTS	GRK2 CP1	Aptamer quench SP	others
O=C(COc1ccccc1Cl)Nc1ccc(S(=O)(=O)N2CCOCC2)cc1	100.0	3.2	93.0	-6.0	0.0	.	.
CSc1nc(NCc2ccco2)c2ccccc2n1	102.0	-2.4	100.0	2.0	0.0	.	.
C=C(C)C(=O)Nc1cccc(C2=NOC3(C2)C[C@H](C(N)=O)N(C(=O)c2ccccc2)C3)c1 (some centres not stated)	98.0	-2.1	99.0	-10.0	48.0*	20.1	118.7	Aptamer quench 1=4.2
Cc1ccc(NCc2nnc(SCC(=O)NNC(=O)Cc3ccccc3)n2C)cc1	107.0	0.1	108.0	6.0	0.0	.	.
COc1ccc(NC(=O)C2=CC(c3ccc(C)cc3)=NS(=O)(=O)N2C)cc1	102.0	26.1	103.0	0.0	54.0*	0.8	98.0
O=C(CCS(=O)(=O)c1ccc(Br)cc1)NCCc1ccccc1	106.0	-4.7	111.0	9.0	70.0*	42.9*	100.5	Aptamer quench 1=-0.7;Aptamer quench 2=-0.9
CCOC(=O)C(C)N1C(=O)S/C(=C\c2ccc(-c3ccccc3C(=O)O)o2)C1=O (configuration not stated)	93.0	3.8	96.0	0.0	84.0*	71.3*	103.3	Aptamer quench 1=-278
O=C(CSc1nnc(Nc2ccccc2F)s1)NC(=O)CN1CCCC1=O	.	-1.2	.	.	47.0*	25.9	98.3
CCc1cccc(NC(=O)CCS(=O)(=O)c2ccc(Br)cc2)c1	94.0	0.8	100.0	-4.0	93.0*	72.8*	95.8	Aptamer quench 1=6.4;Aptamer quench 2=1.4
CCc1ccccc1NC(=O)C1CCCN(c2nccc(C)n2)C1 (configuration not stated)	104.0	-8.3	98.0	-2.0	1.0	.	.
O=C(NCCO)/C(=C\c1cccs1)NC(=O)c1cccs1	106.0	-2.8	104.0	0.0	2.0	.	.
O=C(CSc1nncs1)N1CCN(C(=O)c2ccco2)CC1	.	-4.1	.	.	81.0*	-0.8	99.8
Cc1ccc(S(=O)(=O)Nc2cccc(C(=O)N3CCC(C(N)=O)CC3)c2)cc1	.	-1.6	.	.	61.0*	2.5	97.3
COC(=O)c1ccc(NC(=O)CCS(=O)(=O)c2ccc(Br)cc2)cc1	103.0	-12.0	102.0	3.0	58.0*	33.8	101.3	Aptamer quench 1=15.7;Aptamer quench 2=0.7;FAM quench DR=103.0
COc1ccccc1NC(=O)CCS(=O)(=O)c1ccccc1	101.0	-5.2	88.0	-7.0	0.0	.	.	GRK2 confirm 2=-9.4;FAM quench SP=102.0
Cc1cc(=O)[nH]c(SCC(=O)NCc2ccco2)n1	100.0	5.4	101.0	1.0	54.0*	94.4*	99.1	Aptamer quench 1=2.1;FAM quench DR=100.0
COCCn1c(SCC(=O)Nc2cccnc2Cl)nc2cc(Cl)ccc2c1=O	.	-2.0	.	.	4.0	.	.
NC(=O)c1cc[n+](CC2=C(C(=O)O)N3C(=O)[C@@H](NC(=O)C(c4ccccc4)S(=O)(=O)[O-])[C@H]3SC2)cc1 (some centres not stated)	103.0	-4.1	100.0	-3.0	85.0*	98.6*	96.5	Aptamer quench 1=-7.8
CCN1C[C@@H]2[C@@H]3C(=O)N(Cc4ccccc4)C(=O)[C@@H]3[C@](CC)(C1=O)N2C(=O)c1ccc(F)cc1	.	-0.7	.	.	.	.	.
